# Rce1 inh: blocks yeast Ras-converting enzyme. 290,000 compounds, 0.27% hits. yeast membranes, quenched prenylated peptide cleavage fluorescence. Q03530. calls only;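 active = fall in fluorescence gain of 50% or more versus controls, with final raw signal at or below 3038400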;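 also: plate controls were neutral control wells for no effect and wells lacking membranes for full effect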
# Target sequence (Q03530 whole entry, looked up): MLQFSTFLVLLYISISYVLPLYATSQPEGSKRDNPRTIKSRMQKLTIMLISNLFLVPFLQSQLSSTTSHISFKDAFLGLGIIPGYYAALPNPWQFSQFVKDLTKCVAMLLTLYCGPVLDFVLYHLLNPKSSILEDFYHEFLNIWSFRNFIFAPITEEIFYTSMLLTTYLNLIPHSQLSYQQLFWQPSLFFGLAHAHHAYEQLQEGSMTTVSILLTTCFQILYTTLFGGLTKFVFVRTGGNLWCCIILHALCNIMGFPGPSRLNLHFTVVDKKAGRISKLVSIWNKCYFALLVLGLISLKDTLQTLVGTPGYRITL
# Granule exo inh: lytic granule exocytosis inhibition. TALL-104 LAMP-1 surface exposure, flow cytometry; cells stimulated with thapsigargin and PMA. inhibition, % at 10 µM. 360,000 compounds, 0.66% hits. AID 651702;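 active = inhibition above about 55%, limit read from the data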
# Platelet DG rel: modulates dense granule release in human platelets. 300,000 compounds, 0.22% hits. human platelet-rich plasma, SFLLRN dense granule ATP release, luminescence. inhibition, %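 (compounds screened at 7.5 µM in platelet-rich plasma)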;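 active = mean replicate score, as percent of positive control, at or above 50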
# ABHD5 PLIN5 PPI: inhibitors of human ABHD5-perilipin-5 interaction; inhibition, % at 4 µM; Q00G26+Q8WTS1; Split G. princeps luciferase complementation, luminescence, 4 h; 360,000 compounds, 0.78% hits;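 active = inhibition above the mean inhibition across every tested compound plus 3 SD, cut at about 22% in these data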;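 also: 0% = DMSO only wells and the 100% control is not disclosed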
# PfM18AAP inh: PfM18AAP enzyme inhibition; inhibition, % at 7.35 µM; 290,000 compounds, 1.2% hits; recombinant PfM18AAP, H-Glu-NHMec fluorogenic cleavage;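 active = inhibition above the campaign mean inhibition over all tested compounds plus 3 SD, cut at about 28% in these data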;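 also: 0% = plate median of test compound wells and 100% = 2 mM ZnCl2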
# ABHD5-PLIN5 conf: confirmation of human ABHD5-PLIN5 interaction inhibitors; 2,200 compounds, 67% hits; inhibition, % at 4 µM; biochemical ABHD5-PLIN5 interaction, luminescence; shares compounds with ABHD5 PLIN5 PPI; in the data active = inhibition above about 23%;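 also: 0% = DMSO vehicle wells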
# HNF4 split-luc: HNF4 split-luciferase signal hit, counter-screen. 2,200 compounds, 77% hits. shares compounds with ABHD5 PLIN5 PPI. inhibition, % at 4 µM. AID 651674. HNF4 dimerization, luminescence, biochemical;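 active = mean inhibition across replicate wells exceeding the computed hit threshold, cut at about 13% in these data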;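 also: light from luciferase halves that rejoin when HNF4 fusion proteins dimerize; 0% = DMSO only wells and the 100% control is not given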
# * hit, by the source's call; i = inactive; / = no result shown. The list is not random: actives were taken first. Their share in the collection is about 2.6%.
SMILES,Rce1 inh,Granule exo inh,Platelet DG rel,ABHD5 PLIN5 PPI,PfM18AAP inh,ABHD5-PLIN5 conf,HNF4 split-luc
C=C1C(=O)[C@]23C[C@H]1CC[C@H]2[C@]1(C)[C@@H](OC(C)=O)CC[C@@](C)(C(=O)O)[C@H]1C[C@@H]3O,/,1.6,/,52.2*,/,52.8*,105.1*
COc1ccc(S(=O)(=O)N(C(=O)C(C)C)c2ccc3oc(=O)sc3c2)cc1,i,-0.7,10.2,31.7*,7.3,-71.0,39.2*
N#CC1c2ccccc2C=CN1C(=O)N(c1ccccc1)c1ccccc1 (stereo not given),/,-1.0,/,36.2*,/,32.0*,34.0*
COc1cc(OC)c(C2SCCCS2)cc1OC,i,0.8,-19.2,-0.2,0.9,/,/
COc1ccccc1OCC(=O)NNC(=O)CCCC(=O)NNC(=O)COc1ccccc1OC,i,4.2,-6.7,-2.2,24.5,/,/
Cc1cc(/C=C2\SC(=Nc3ccccc3)NC2=O)c(C)n1-c1ccc(S(N)(=O)=O)cc1,i,-0.7,-42.4,28.5*,-5.2,6.8,7.0
O=C(Cc1cccc2ccccc12)N/N=C/C=C/c1cccc([N+](=O)[O-])c1,i,-3.8,-8.8,1.9,-8.8,/,/
CCC(=O)NC1=C(Cl)C(=O)C(NC(=O)CC)=C(Cl)C1=O,/,-0.3,/,44.7*,-38.0,101.4*,103.3*
CC(C)c1ccc(O)c(N)c1,i,-0.8,-1.3,0.4,17.1,/,/
CCc1cccc2sc(NC(=O)C3CC3)nc12,i,-7.7,-0.3,-1.9,9.8,/,/
COc1ccc(C(C(=O)Nc2c(C)cccc2C)n2c(=O)c(-c3ccco3)nc3ccccc32)cc1 (stereo not given),/,-1.0,/,80.6*,/,98.1*,47.9*
O=C(/C=C/c1cccnc1)c1ccc(O)cc1,i,-6.5,1.4,29.1*,5.1,48.8*,47.7*
O=C(/C=C/c1ccncc1)c1ccc2c(c1)OCCO2,i,3.0,-3.1,59.5*,10.6,77.7*,74.2*
CN(C)/C=N/c1nc2nccc(-c3cccc(Cl)c3)n2n1,/,-2.1,-0.9,-0.3,3.8,/,/
Cc1nn(C(C)C(=O)NCCCN(Cc2ccccc2)C(C)C)c(=O)c2c1sc1ccccc12 (stereo not given),i,1.4,5.3,2.8,-1.2,/,/
CCN(c1ccc(OC)cc1)S(=O)(=O)c1ccc2c(c1)CCN2C(=O)CCC(=O)O,i,-0.3,0.1,2.9,-10.1,/,/
CCOc1ccccc1OCCC(=O)Nc1ccc2c(c1)OCO2,/,-4.9,/,2.1,/,/,/
O=C(NCCN1CCOCC1)c1ccc(/C=C2\Sc3ccccc3N(Cc3ccccc3F)C2=O)cc1,i,2.9,0.6,8.4,7.6,/,/
Cc1[nH]nc2c1/C(=N/O)CC(c1ccccc1)C2 (stereo not given),i,7.4,0.9,-2.1,1.3,/,/
CCN(CC)c1ccc(N=Nc2nn(C)c(C)c2[N+](=O)[O-])cc1,i,2.8,12.1,25.3*,3.6,28.6*,32.6*
Cc1c(CN2CCC(CO)(Cc3cccc(C(F)(F)F)c3)CC2)c2ccccc2n1C,i,23.0,-0.9,27.7*,-5.9,19.2,6.7
Cc1cccc(Cn2cc(/C=C/[N+](=O)[O-])c3ccccc32)c1,i,18.0,-7.0,25.0*,7.6,90.8*,86.0*
COc1cc(C(=O)/C=C/c2cccnc2)c([N+](=O)[O-])cc1OC,i,-4.4,1.4,47.2*,/,73.6*,71.6*
CCCNC(=S)N1CCC(c2nc3cc(C)c(C)cc3[nH]2)CC1,i,2.8,-1.4,-0.8,-2.1,/,/
O=C(/C=C/c1ccc2c(c1)OCO2)Nc1nc(-c2ccc(F)cc2F)cs1,i,/,-2.7,/,-1.0,/,/
C#CCOCCOCCOCCNc1nc(N2CCN(C(=O)CCCCCCCCCCNC(=O)[C@H](CCCCN)n3cc(CCO)nn3)CC2)nc(N2CCN(C(=O)CCCCCCCCCCNC(=O)[C@@H]([C@H](C)O)n3cc(C)nn3)CC2)n1,/,-3.9,/,45.0*,/,28.8*,13.4*
O=C(/C=C/c1ccccc1)c1ccc2c(c1)OCO2,i,-4.0,-19.7,29.6*,16.9,49.8*,34.4*
O=C(/C=C/c1cccs1)N1CCCCC1,i,1.8,-0.2,3.3,-3.0,/,/
Cc1ccc(NC(=O)C2=C(c3ccccc3)S(=O)(=O)CCS2(=O)=O)cc1,i,17.8,-1.6,83.3*,-10.2,100.3*,110.3*

# Screens (PubChem BioAssay)
